“And” between values parts separate entries of the source, which are not always exact repeats. Equal entries are not always repeated. Inconclusive results are not listed. The source made the active and inactive calls. Unless noted, calls come from the whole dose curve; as a rule, active = well fitted curve in the direction sought with a large enough effect; inconclusive = small, poorly fitted or top-dose-only effect, or another doubt; inactive = no such curve, though single readings can be large; an effect the other way counts as inactive or inconclusive.
Tests used:
[1] = target: Cellular tumor antigen p53 (Homo sapiens) (UniProt P04637); assay: Primary qHTS for small molecule compounds that upregulate eGFP-tagged delta133p53alpha (in N-terminal) cells. (AID 2060322); settings: NCI-H358 eGFP-delta133p53alpha fluorescence, 24 h; activation: active compounds read high;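 note: cells pre-induced with doxycycline then dosed without doxycycline; 0% = DMSO vehicle and 100% = reference activator; nearly all actives have a fitted effect of over 75% in size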
In short: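 NCI-H358 cells pre-induced 24 h with 10 ng/ml doxycycline for eGFP-delta133p53alpha, plated dox-free and exposed 24 h at 37C to titrated compounds. Fixed, Hoechst-stained; gated GFP peak intensity by laser scanning cytometry, normalized to DMSO (0%) and 57.5 uM 5-azacytidine (100%).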

[2] = target: Cellular tumor antigen p53 (Homo sapiens) (UniProt P04637); assay: Primary qHTS for small molecule compounds that upregulate eGFP-tagged delta133p53alpha (in C-terminal) cells. (AID 2060324); settings: NCI-H358 delta133p53alpha-eGFP (C-terminal tag), GFP fluorescence imaging, 24 h; series mostly up to 57.5 µM;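 note: 0% = DMSO wells and 100% = 57.5 µM 5-azacytidine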
In short: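 Read-out: gated-cell GFP peak intensity (laser scanning cytometer), plate-normalized with DMSO as 0% activity, after 24 h compound exposure at 37C. Cells were C-terminal eGFP-tagged delta133p53alpha NCI-H358, doxycycline-induced (100 ng/ml, 24 h) before plating.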

[3] = target: Aldehyde dehydrogenase, mitochondrial (Homo sapiens) (UniProt P05091); assay: qHTS for Inhibitors of the Aldehyde Dehydrogenase Family (ALDH2) Validation screens (AID 2061302; active = well fitted inhibition curve with a large enough effect; title and protocol of this record describe different tests;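 note: plate controls were DMSO vehicle for no effect and maximal DPI positive control response for full effect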); settings: ALDH inhibition qHTS; series mostly up to 42.6 µM
[4] = target: Retinaldehyde dehydrogenase 3 (Homo sapiens) (UniProt P47895); assay: qHTS for Inhibitors of the Aldehyde Dehydrogenase Family (ALDH1A3) Validation screen (AID 2061312); settings: ALDH1A3 enzyme inhibition qHTS validation, fluorescence; series mostly up to 84.7 µM; note: % is set by controls: 0 for no effect and ±100 for the full control effect; nearly all actives have a fitted effect of over 45% in size

Cellular tumor antigen p53 (Homo sapiens), sequence (P04637 whole entry, looked up): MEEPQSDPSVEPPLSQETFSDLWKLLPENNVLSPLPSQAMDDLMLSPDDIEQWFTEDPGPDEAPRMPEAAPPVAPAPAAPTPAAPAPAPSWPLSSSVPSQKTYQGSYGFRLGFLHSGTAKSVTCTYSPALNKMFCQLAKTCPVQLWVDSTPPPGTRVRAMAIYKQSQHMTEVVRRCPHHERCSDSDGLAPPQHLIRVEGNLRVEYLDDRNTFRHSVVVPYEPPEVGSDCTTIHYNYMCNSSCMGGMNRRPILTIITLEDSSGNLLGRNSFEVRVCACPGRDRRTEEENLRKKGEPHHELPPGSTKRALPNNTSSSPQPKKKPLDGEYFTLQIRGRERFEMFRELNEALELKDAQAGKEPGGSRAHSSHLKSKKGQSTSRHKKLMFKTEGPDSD

CC(C)NCC(O)COc1ccc(CC(N)=O)cc1 (centres undefined)
inactive: activation [1] -17.7% | Potency [2] | Potency [3] | Potency [4]

C[C@]12C=CC(=O)C=C1CC[C@H]1[C@@H]3C[C@@H](O)[C@](O)(C(=O)CO)[C@@]3(C)C[C@H](O)[C@@]12F
inactive: activation [1] 10.9% and -4.1% | Potency [2] | Potency [3] | Potency [4]

C[C@]12CCC(=O)C=C1CC[C@@H]1[C@@H]2C(=O)C[C@@]2(C)[C@H]1CC[C@]2(O)C(=O)CO
inactive: activation [1] 0.837% and -9.81% | Potency [2] | Potency [3] | Potency [4]

NCCS
inactive: activation [1] -9.6% and 3.67% | Potency [2] | Potency [3] | Potency [4]

Cn1c(=O)c2[nH]c(C3CCCC3)nc2n(C)c1=O
inactive: activation [1] 3.95% | Potency [2] | Potency [3] | Potency [4]

C=C1C[C@@]23CC[C@H]4[C@@](C)(CCC[C@@]4(C)C(=O)O)[C@@H]2CC[C@]1(O)C3
inactive: activation [1] 9.04% | Potency [2] | Potency [3] | Potency [4]

CSC(=N)N
inactive: activation [1] 3.81% | Potency [2] | Potency [3] | Potency [4]

O=C(CCCN1CCC(O)(c2ccc(Cl)cc2)CC1)c1ccc(F)cc1
inactive: activation [1] 37.6% and -8.4% | Potency [2] | Potency [3] | Potency [4]

[Li+]
inactive: activation [1] -7.03% | Potency [2] | Potency [3] | Potency [4]

COc1ccc2c(c1)c(CC(=O)O)c(C)n2C(=O)c1ccccc1
inactive: activation [1] -16.8% | Potency [2] | Potency [3] | Potency [4]

O=C(O)CC[C@@H](C(=O)O)N1C(=O)c2ccccc2C1=O
inactive: activation [1] -14.6% | Potency [2] | Potency [3] | Potency [4]

N#Cc1cc2nc(O)c(O)nc2cc1[N+](=O)[O-]
inactive: activation [1] -30.1% | Potency [2] | Potency [3] | Potency [4]

CCCC1O[C@@H]2C[C@H]3[C@@H]4CCC5=CC(=O)C=C[C@]5(C)[C@H]4[C@@H](O)C[C@]3(C)[C@]2(C(=O)CO)O1 (some centres undefined)
inactive: activation [1] -22.8% | Potency [2] | Potency [3] | Potency [4]

CCCCC1C(=O)N(c2ccccc2)N(c2ccccc2)C1=O
inactive: activation [1] 10% and 16.7% | Potency [2] | Potency [3] | Potency [4]

Cn1cc(C(=O)OCC2CCN(CCNS(C)(=O)=O)CC2)c2ccccc21
inactive: activation [1] -16.5% | Potency [2] | Potency [3] | Potency [4]

O=C(O)C1CCNCC1
inactive: activation [1] -2.71% | Potency [2] | Potency [3] | Potency [4]

CN(C)CCC(c1ccc(Cl)cc1)c1ccccn1 (centres undefined)
inactive: activation [1] -24.5% | Potency [2] | Potency [3] | Potency [4]

N=C(N)c1ccccc1
inactive: activation [1] -12.8% | Potency [2] | Potency [3] | Potency [4]

COc1cc(OC)cc(-c2cc3cnc(N)nc3nc2NC(=O)NC(C)(C)C)c1
inactive: activation [1] 5.06% | Potency [2] | Potency [3] | Potency [4]

O=[N+]([O-])c1cccc2cn[nH]c12
inactive: activation [1] -32.7% | Potency [2] | Potency [3] | Potency [4]

CCCCCCCCCCC(C)(C)C(=O)Nc1c(OC)cc(OC)cc1OC
inactive: activation [1] -40.6% | Potency [2] | Potency [3] | Potency [4]

CC(C)C[C@H](NC(=O)[C@H](O)[C@H](N)Cc1ccccc1)C(=O)O
inactive: activation [1] 3.56% | Potency [2] | Potency [3] | Potency [4]

CCCc1c(-c2ccc(O)cc2)nn(-c2ccc(O)cc2)c1-c1ccc(O)cc1
inactive: activation [1] -36.4% | Potency [2] | Potency [3] | Potency [4]

CCCCCCC/C=C\CCCCCCCCC(=O)O
inactive: activation [1] -38.4% | Potency [2] | Potency [3] | Potency [4]

S=C(S)OC1CC2CC1C1CCCC21 (centres undefined)
inactive: activation [1] -23.4% | Potency [2] | Potency [3] | Potency [4]

C=C(C)C1CC=C(C(=O)O)CC1 (centres undefined)
inactive: activation [1] -6.28% | Potency [2] | Potency [3] | Potency [4]

CC(C)(NS(=O)(=O)c1ccc(Oc2ccc(F)cc2)cc1)C(=O)NO
inactive: activation [1] -8.16% | Potency [2] | Potency [3] | Potency [4]

C=CC(C)=C[C@@]1(C)SC(=O)C(C)=C1O
inactive: activation [1] 0.958% | Potency [2] | Potency [3] | Potency [4]

O=[N+]([O-])c1cccc2c(Br)[nH]nc12
inactive: activation [1] -55.3% | Potency [2] | Potency [3] | Potency [4]

CCN1CCC[C@H]1CNC(=O)c1c(O)c(Cl)cc(Cl)c1OC
inactive: activation [1] -10% and -6.2% | Potency [2] | Potency [3] | Potency [4]

C[C@H](O)C(=O)C1=Nc2c(nc(N)[nH]c2=O)NC1
inactive: activation [1] -8.4% | Potency [2] | Potency [3] | Potency [4]

From PubChem BioAssay (NCATS)
